# Assay outcomes as filed in PubChem BioAssay.
# Gli-Sufu block = blocks Gli-Sufu signaling in a luciferase reporter; Sufu-KO-LIGHT fibroblasts, Gli luciferase reporter luminescence; inhibition, % at 5 µM; 0.74% of 340,000 active; AID 588413;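 active means inhibition above about 55%, limit read from the data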;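 further: 0% = DMSO-treated cells and 100% = wells with medium but no cells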
# COUP-TFII inh = NR2F2 (human) inhibition, primary screen; inhibition, % at 8.6 µM; P24468; HEK293T NGFI-A luciferase reporter, luminescence; 0.7% of 370,000 active; AID 686940;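 active means inhibition above a per-plate cutoff, mean inhibition of test wells between control levels plus 3 SD, cut at about 38% in these data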;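 further: cells cotransfected with COUP-TFII expression vector driving the NGFI-A reporter; 0% = median of COUP-TF2 test wells and 100% = reporter-only cells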
# Target sequence (P24468 whole entry, looked up): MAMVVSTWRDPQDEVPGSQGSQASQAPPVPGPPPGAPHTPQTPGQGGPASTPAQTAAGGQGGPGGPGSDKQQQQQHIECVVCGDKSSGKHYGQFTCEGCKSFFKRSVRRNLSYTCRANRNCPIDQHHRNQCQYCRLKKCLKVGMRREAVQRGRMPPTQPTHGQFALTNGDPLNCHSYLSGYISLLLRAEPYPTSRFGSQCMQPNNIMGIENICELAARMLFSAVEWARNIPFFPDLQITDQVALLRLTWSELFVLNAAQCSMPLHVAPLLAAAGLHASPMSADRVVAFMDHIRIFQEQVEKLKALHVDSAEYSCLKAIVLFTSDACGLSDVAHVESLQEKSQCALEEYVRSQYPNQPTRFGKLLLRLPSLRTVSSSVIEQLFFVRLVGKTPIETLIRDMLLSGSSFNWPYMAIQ
# aDG glyco up = increases alpha dystroglycan glycosylation | activation, % at 10 µM | 0.22% of 360,000 active | AID 624168 | Pro5-aDG cells, alpha-DG glycosylation AlphaScreen (IIH6); 0% Pro5, 100% B10-LARGE cell signal;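 active means activation of at least 8% versus controls, or a plate z-score of at least 8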;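 further: Pro5 are CHO cells carrying HIG-tagged alpha-DG that lacks glycosylation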
# Env fusion inh = HIV envelope-mediated fusion inhibition | HeLa-JRFL Env/CEM21 cell fusion, luciferase | inhibition, % at 12.3 µM | 1.1% of 360,000 active;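 active means mean replicate inhibition score of at least 50 and every replicate individually at or above 50; inconclusive means only one of the two criteria met; inactive means mean below 50 and not all replicates reaching 50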;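 further: 0% = plate neutral controls and 100% = maraviroc near 300 nM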
# GalR3 antagonist = human GalR3 antagonism; O60755; HEK293 GalR3-CNG cAMP membrane potential fluorescence; galR3 body fused to GalR1 C-terminus; inhibition, % at 3 µM; 0.44% of 360,000 active;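 active means inhibition above the screen-wide average plus 3 SD, cut at about 13% in these data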;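 further: forskolin and galanin both at EC90 stimulate the cells; cAMP rise reported by CNG channel membrane potential dye signal; 0% = forskolin plus galanin with DMSO and 100% = forskolin alone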
# VP16 Luc counter = counter-screen for COUP-TFII antagonists: inhibitors of VP16 | shares compounds with COUP-TFII inh | HEK293 Gal4-VP16 luciferase reporter, luminescence | inhibition, % at 8.5 µM | 25% of 2,500 active; in the data active means inhibition above about 13%
# COUP-TFII conf = COUP-TFII (NR2F2) inhibition, confirmation assay; HEK293 NGFI-A luciferase reporter, luminescence; AID 687008; shares compounds with COUP-TFII inh; inhibition, % at 8.5 µM; 45% of 2,500 active;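 active means mean inhibition over three repeats above a set limit taken from the earlier primary screen, cut at about 38% in these data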;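 further: 100% = cells given the luciferase reporter alone without the COUP-TF2 vector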
# The depositor's hits bear a star; ? = inconclusive; nt = no result shown; [ ] = another dose, or the depositor's remark. This is a sample that favours compounds with a hit; in the whole collection about 2.1% have one here.
SMILES,Gli-Sufu block,COUP-TFII inh,aDG glyco up,Env fusion inh,GalR3 antagonist,VP16 Luc counter,COUP-TFII conf
Cc1cc2nc(C3CCCN(C(=S)Nc4ccccc4)C3)[nH]c2cc1C (configuration not stated),0,49*,0,nt,-9,-8,9
CCOc1ccc2[nH]c3c(NCCc4ccc(OC)c(OC)c4)ncnc3c2c1,15,49*,0,19,-3,-11,5
Cc1nn(C)cc1NC(=O)C[C@@H]1CC[C@H]2[C@@H](COc3ccc(NC(=O)C(C)C)cc3C(=O)N2C)O1,nt,nt,nt,-19[16.7 µM],nt,nt,nt
NC(=O)c1ccsc1NC(=O)COC(=O)Cc1cccc2ccccc12,-15,53*,2,nt,104*,-6,39*
COc1ccc(S(=O)(=O)Nc2ccc3c(c2)C(=O)N([C@@H](C)CO)C[C@H](C)[C@H](CN(C)C(=O)c2ccccc2)OCCCC[C@@H](C)O3)cc1,nt,nt,nt,-11[16.7 µM],nt,nt,nt
C[C@H]1CN([C@@H](C)CO)C(=O)c2cc(-c3ccc(F)cc3)cnc2O[C@H]1CN(C)C(=O)Nc1ccccc1F,nt,nt,nt,0[16.7 µM],nt,nt,nt
CC(C)(C)c1ccc(OCCCN2CCC(C(O)(c3ccccc3)c3ccccc3)CC2)cc1,nt,2,nt,nt,nt,nt,nt
c1nc(NCc2ccc3c(c2)OCO3)c2cc(-c3ccoc3)ccc2n1,-30,39*,1,35,6,-19,10
CO[C@H]1CN(C)C(=O)c2cc(NS(C)(=O)=O)ccc2OC[C@@H](C)N(C)C[C@H]1C,nt,nt,nt,7[16.7 µM],nt,nt,nt
CCOC(=O)C1CCN(C(=O)C(C)N(c2ccc(Oc3ccccc3)cc2)S(C)(=O)=O)CC1 (configuration not stated),12,45*,5,6,4,-3,21
COc1ccc(N(C(C)C(=O)N2CCC(Cc3ccccc3)CC2)S(C)(=O)=O)cc1 (configuration not stated),33,42*,5,25,-6,-3,30
COc1cccc(CNc2nc3cc(-c4cnn(Cc5ccccc5)c4)sc3c(=O)n2C)c1,nt,79*,1,30,-4,17*,54*
Nc1nonc1C(=O)NCCNCc1cc(Br)ccc1OCc1ccc(F)cc1,48,50*,6,67*,-8,3,8
CCCCN(C=O)c1c(CC)nc2ccc(C(=O)N(CC)CCN(C)C)cn12,nt,5,0,-10,0,nt,nt
C[C@@H](O)C#Cc1cnc2c(c1)C(=O)N([C@@H](C)CO)C[C@H](C)[C@@H](CN(C)C(=O)Cc1ccccn1)O2,nt,nt,nt,-2[16.7 µM],nt,nt,nt
COC(=O)c1ccc(NC(=O)c2nc(S(=O)(=O)Cc3cccc(C)c3)ncc2Cl)cc1,2,40*,0,41,-4,46*,15
C[C@H](CO)N1C[C@H](C)[C@H](CN(C)Cc2ccc(C(=O)O)cc2)Oc2ccc(NS(C)(=O)=O)cc2CC1=O,nt,nt,nt,16[16.7 µM],nt,nt,nt
Cc1ccc(-c2nc3c4ccccc4ccn3c2CC2CCCCC2)cc1,nt,-22,4,7,2,nt,nt
O=C(Nc1ccc(Oc2ccccc2)cc1)c1csc([C@@H]2C[C@H](O)[C@@H](CO)O2)n1,nt,52*,0,?,-4,-17,27
O=C(C[C@@H]1C=C[C@H](NC(=O)C2CCOCC2)[C@H](CO)O1)NCC1CC1,nt,nt,nt,16[16.7 µM],nt,nt,nt
C[C@@H]1CN([C@@H](C)CO)C(=O)c2cc(-c3ccccc3)cnc2O[C@@H]1CN(C)C(=O)Nc1ccccc1,nt,nt,nt,6[16.7 µM],nt,nt,nt
O=c1[nH]c(C2CCN(S(=O)(=O)c3ccccc3F)CC2)nc2c1nnn2Cc1ccc(F)cc1,6,-10,0,3,-9,nt,nt
CCCN(C)C[C@@H]1Oc2ncc(Br)cc2C(=O)N([C@H](C)CO)C[C@H]1C,nt,nt,nt,-9[16.7 µM],nt,nt,nt
O=C(COc1ccc(Nc2ccccc2)cc1)Nc1ccncc1,1,48*,0,1,-5,1,20
C[C@H]1CN([C@@H](C)CO)C(=O)c2cc(C3=CCCC3)cnc2O[C@@H]1CN(C)Cc1cccc(F)c1,nt,nt,nt,2[16.7 µM],nt,nt,nt
SMILES,Gli-Sufu block,COUP-TFII inh,aDG glyco up,Env fusion inh,GalR3 antagonist,VP16 Luc counter,COUP-TFII conf
C[C@H]1CN([C@@H](C)CO)C(=O)c2cc(NC(=O)Cn3cnnn3)ccc2O[C@H]1CN(C)CC1CCCCC1,nt,nt,nt,-7[16.7 µM],nt,nt,nt
C[C@@H]1CN([C@H](C)CO)C(=O)Cc2cc(NC(=O)CCN3CCOCC3)ccc2O[C@H]1CN(C)S(=O)(=O)c1cccs1,nt,nt,nt,-23[16.7 µM],nt,nt,nt
Fc1ccc(COc2ccc(Br)cc2CNCc2ccncc2)cc1,5,0,1,35,-7,nt,nt
CN(CC(=O)Nc1ccccc1Cl)C(=O)c1cccc(S(=O)(=O)N2CCN(Cc3ccccc3)CC2)c1,47,48*,2,12,2,1,35
O=C(Nc1ccncc1)c1ccc(Cl)c(S(=O)(=O)N2CCCC2)c1,12,46*,0,-4,-6,-2,14
Cc1ccccc1NC(=O)CN(C)S(=O)(=O)c1ccc(-c2ccc(=O)[nH]n2)s1,-7,-3,0,17,7,nt,nt
COCCN1CCN(c2cc(-c3ccccc3)nc3cc(-c4cccc(F)c4)nn23)CC1,6,47*,2,nt,-5,-6,-3
C[C@H](CO)N1C[C@H](C)[C@H](CN(C)C)Oc2ncc(C#CC(C)(C)O)cc2C1=O,nt,nt,nt,1[16.7 µM],nt,nt,nt
C[C@H](CO)N1C[C@H](C)[C@H](CN(C)C(=O)Nc2ccccc2)Oc2ccc(NS(=O)(=O)c3ccccc3)cc2C1=O,nt,nt,nt,9[16.7 µM],nt,nt,nt
COC(=O)C[C@@H]1C=C[C@@H](NC(=O)c2ccccc2)[C@@H](CO)O1,nt,nt,nt,10[16.7 µM],nt,nt,nt
COc1ccc(/C=C2/SC(=S)N(CCCC(=O)Nc3ccccc3C(=O)O)C2=O)cc1,10,52*,0,28,-9,43*,30
O=C(Nc1cccc(O)c1)c1cc(-c2ccccc2Cl)on1,-29,60*,0,-153,-8,-12,10
O=C(Nc1cccc(S(=O)(=O)N2CCCCCC2)c1)c1ccc(Cl)nc1,7,41*,0,38,-4,-2,5
Cc1cc(C)nc(OC(C(=O)O)C(OCc2ccccc2)(c2ccccc2)c2ccccc2)n1 (configuration not stated),5,-9,0,3,-3,nt,nt
C=CCN(c1ccccc1OC)S(=O)(=O)c1ccc(Cl)c(C(=O)Nc2ccc(N3CCOCC3)cc2)c1,-4,43*,0,44,-6,4,25
CCCCCn1c2c(c(=N)c3ccccc31)CCC2,84*,66*,0,19,6,14*,54*
COc1ccccc1CNc1nc2cc(-c3ccc(OC)c(OC)c3)sc2c(=O)n1C,nt,41*,0,-38,-4,-13,8
Cc1ccc(S(=O)(=O)Nc2cccc3ncccc23)cc1,2,-16,0,1,-4,nt,nt
